Measured values taken from PubChem BioAssay.
Activity calls are given as the source filed them.

Columns and labels:
[1] = E. coli DRC41 culture turbidity changes, primary screen, E. coli filamentation inducer project, strain DRC41, OD650, 48 h (AID 1152);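 note: E. coli MC1000 strain DRC41 lacking acrAB efflux pump and sulA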; details: E. coli DRC41 (acrAB sulA), higher = more signal, called active from +8 up or from −8 down
[2] = small-molecule binders of probe aLefty1, primary screen, biochemical, small-molecule microarray, 635/667 nm fluorescence (AID 1153); details: higher = more signal;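 note: score merges spot fluorescence with signal-to-noise ratio from the scanned slide images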
[3] = PSAC antagonists in infected red cells, primary screen, cell-based, P. falciparum Indochina, OD700, 1 h (AID 1154); details: P. falciparum Indochina infected RBC osmotic lysis, higher = more signal, called active from +8 up or from −8 down
[4] = PSAC antagonists in infected red cells, primary screen, cell-based, P. falciparum Indochina, OD700, 2 h (AID 1155);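 note: lysis reports solute entry through the parasite surface anion channel PSAC; channel blockers reduce lysis of infected cells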; details: P. falciparum Indochina infected erythrocytes, osmotic lysis OD700; higher = more signal, called active from +8 up or from −8 down
[5] = osmotic lysis modulators in infected erythrocytes, primary screen, PSAC antagonist project, cell-based, P. falciparum Indochina, OD700, 3 h (AID 1156); details: higher = more signal, called active from +8 up or from −8 down
[6] = PSAC antagonists in infected red cells, primary screen, cell-based, P. falciparum Indochina, OD700, 18 h (AID 1157); details: P. falciparum Indochina infected erythrocytes, osmotic lysis OD700, 18 h; higher = more signal, called active from +8 up or from −8 down
[7] = modulators of S6 phosphorylation in cells, primary screen, cell-based, A549, cytoblot, luminescence, serum-stimulated (AID 1158); details: A549 phospho-S6 cytoblot, 5 h, higher = more signal;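 note: serum-stimulated A549 lung adenocarcinoma cells; signal is phosphorylated S6 detected by cytoblot immunostaining with HRP secondary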
[8] = molecular target: NADPH oxidase 2 (Homo sapiens) (UniProt P04839); experiment: NOX2-dependent H2O2 signal modulators, primary screen, NOX inhibitor project, cell-based, HEK293-NOX2, PMA-stimulated, Amplex Red fluorescence (AID 1159); details: 45 min, higher = more signal, called active from +8 up or from −8 down; note: test concentration not given here
[9] = molecular target: NADPH oxidase 4 (Homo sapiens) (UniProt Q9NPH5); experiment: NOX4-dependent H2O2 signal modulators, primary screen, NOX inhibitor project, cell-based, HEK293-NOX4, tetracycline-induced, Amplex Red fluorescence (AID 1160); details: 45 min, higher = more signal, called active from +8 up or from −8 down
[10] = molecular target: NADPH oxidase 5 (Homo sapiens) (UniProt Q96PH1); experiment: NOX5-dependent H2O2 signal modulators, primary screen, NOX inhibitor project, cell-based, HEK293-NOX5, Amplex Red fluorescence (AID 1161); details: HEK293-NOX5, ionomycin, 45 min, higher = more signal
[11] = A549 cell viability effects, profiling panel, calcein-AM fluorescence, 48 h, basal (AID 1162); details: higher = more signal; note: test concentration not given here
[12] = adipocyte viability effects, profiling panel, cell-based, 3T3-L1 adipocytes, calcein-AM fluorescence, 48 h, basal (AID 1163); details: 3T3-L1 adipocytes viability, higher = more signal; note: test concentration not given here
[13] = HepG2 cell viability effects, profiling panel, calcein-AM fluorescence, 48 h, basal (AID 1164); details: higher = more signal; note: test concentration not given here
[14] = MM1S cell viability effects, profiling panel, calcein-AM fluorescence, 48 h, basal (AID 1165); details: higher = more signal;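 note: viability of MM1S multiple myeloma cells under basal unstimulated conditions; test concentration not given here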
[15] = basal RPMI8226 viability, no added stimulus, profiling panel, cell-based, calcein-AM fluorescence, 48 h, PK04 Diversity Set (AID 1166); details: RPMI8226 myeloma viability, higher = more signal;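 note: cells grown under basal conditions without added stimulus; test concentration not given here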
[16] = basal HepG2 mitochondrial membrane potential changes, profiling panel, cell-based, JC-1 fluorescence, 24 h, 100 nL compound (AID 1167); details: higher = more signal; note: test concentration not given here
[17] = basal 3T3-L1 adipocyte mitochondrial potential changes, profiling panel, cell-based, JC-1 fluorescence, 3T3-L1 adipocytes, 24 h, 100 nL compound (AID 1168); details: JC-1 mitochondrial fluorescence, higher = more signal, called active from +8 up or from −8 down; note: test concentration not given here
[18] = basal RPMI8226 mitochondrial membrane potential changes, profiling panel, cell-based, JC-1 fluorescence, 24 h, 100 nL compound (AID 1169); details: RPMI8226 myeloma, JC-1 mitochondrial potential fluorescence, higher = more signal; note: test concentration not given here
[19] = basal MM1S mitochondrial membrane potential changes, profiling panel, cell-based, JC-1 fluorescence, 24 h, 100 nL compound (AID 1170); details: higher = more signal; note: test concentration not given here
[20] = A549 lung cancer cell viability effects, profiling panel, resazurin fluorescence, 24 h, PK04 Diversity Set (AID 1171); details: higher = more signal, called active from +8 up or from −8 down; note: test concentration not given here

NADPH oxidase 2 (Homo sapiens), sequence (P04839 whole entry, looked up): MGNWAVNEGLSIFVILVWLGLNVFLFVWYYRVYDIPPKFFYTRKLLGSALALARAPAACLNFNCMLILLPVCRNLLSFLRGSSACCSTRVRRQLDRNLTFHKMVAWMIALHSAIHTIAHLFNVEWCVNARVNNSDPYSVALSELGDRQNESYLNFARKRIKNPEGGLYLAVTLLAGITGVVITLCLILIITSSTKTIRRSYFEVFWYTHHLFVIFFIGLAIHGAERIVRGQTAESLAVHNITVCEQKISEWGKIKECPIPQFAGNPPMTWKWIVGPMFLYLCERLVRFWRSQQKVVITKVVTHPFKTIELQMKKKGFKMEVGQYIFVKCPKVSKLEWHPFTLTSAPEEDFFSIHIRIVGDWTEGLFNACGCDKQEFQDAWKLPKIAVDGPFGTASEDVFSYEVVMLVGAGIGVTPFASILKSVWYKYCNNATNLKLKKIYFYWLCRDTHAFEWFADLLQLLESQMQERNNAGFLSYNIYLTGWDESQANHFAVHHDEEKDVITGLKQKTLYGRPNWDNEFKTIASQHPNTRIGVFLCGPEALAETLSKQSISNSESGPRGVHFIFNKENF
NADPH oxidase 4 (Homo sapiens), sequence (Q9NPH5 whole entry, looked up): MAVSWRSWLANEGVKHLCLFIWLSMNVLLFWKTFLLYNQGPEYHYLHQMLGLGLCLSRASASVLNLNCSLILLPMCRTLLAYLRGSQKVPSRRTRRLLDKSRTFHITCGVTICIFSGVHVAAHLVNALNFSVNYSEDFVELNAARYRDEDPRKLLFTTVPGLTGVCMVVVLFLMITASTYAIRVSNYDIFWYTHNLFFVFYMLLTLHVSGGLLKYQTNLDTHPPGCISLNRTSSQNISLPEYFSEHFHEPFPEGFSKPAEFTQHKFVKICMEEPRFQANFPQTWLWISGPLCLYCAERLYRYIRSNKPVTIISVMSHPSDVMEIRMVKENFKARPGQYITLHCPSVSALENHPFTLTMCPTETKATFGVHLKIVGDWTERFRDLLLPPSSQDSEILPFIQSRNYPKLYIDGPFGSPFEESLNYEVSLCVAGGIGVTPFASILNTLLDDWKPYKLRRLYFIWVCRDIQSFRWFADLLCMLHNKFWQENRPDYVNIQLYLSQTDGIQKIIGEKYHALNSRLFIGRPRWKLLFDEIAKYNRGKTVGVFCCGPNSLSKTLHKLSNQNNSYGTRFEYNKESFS
NADPH oxidase 5 (Homo sapiens), sequence (Q96PH1 whole entry, looked up): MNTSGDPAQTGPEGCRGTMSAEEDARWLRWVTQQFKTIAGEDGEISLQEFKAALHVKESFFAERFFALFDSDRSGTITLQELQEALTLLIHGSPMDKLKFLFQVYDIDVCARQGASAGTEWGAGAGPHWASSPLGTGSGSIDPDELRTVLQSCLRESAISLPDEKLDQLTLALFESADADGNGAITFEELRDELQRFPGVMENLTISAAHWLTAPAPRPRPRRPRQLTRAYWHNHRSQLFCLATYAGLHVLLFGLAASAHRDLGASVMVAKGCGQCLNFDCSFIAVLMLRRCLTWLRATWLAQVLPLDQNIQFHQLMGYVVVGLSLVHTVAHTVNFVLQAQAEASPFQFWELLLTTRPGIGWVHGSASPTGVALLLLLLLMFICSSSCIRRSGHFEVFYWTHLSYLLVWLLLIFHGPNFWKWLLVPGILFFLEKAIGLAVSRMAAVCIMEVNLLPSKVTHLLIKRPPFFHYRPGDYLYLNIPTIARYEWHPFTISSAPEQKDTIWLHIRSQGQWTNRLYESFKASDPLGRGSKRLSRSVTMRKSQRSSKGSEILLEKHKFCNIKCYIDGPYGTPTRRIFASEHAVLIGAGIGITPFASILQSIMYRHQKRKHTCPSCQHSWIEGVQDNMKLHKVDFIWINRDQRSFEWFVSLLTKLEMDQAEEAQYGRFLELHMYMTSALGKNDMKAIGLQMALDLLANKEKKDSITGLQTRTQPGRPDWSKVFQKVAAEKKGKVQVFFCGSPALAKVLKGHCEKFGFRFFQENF

SMILES	z-score [1]	composite z-score [2]	z-score [3]	z-score [4]	z-score [5]	z-score [6]	z-score [7]	z-score [8]	z-score [9]	z-score [10]	z-score [11]	z-score [12]	z-score [13]	z-score [14]	z-score [15]	z-score [16]	z-score [17]	z-score [18]	z-score [19]	z-score [20]
CCCCC(O)C1C=CC2C(=O)NC(=O)C2N1Nc1ccccn1 (stereo not given)	-2.16 (inactive)	0.235	-0.162 (inactive)	0.387 (inactive)	-0.343 (inactive)	0.483 (inactive)	-1.11	-1.48 (inactive)	-2.5 (inactive)	-2.17	-0.795	-0.291	1.18	0.106	0.0087	-1.68	-0.285 (inactive)	0.617	-0.00704	-0.751 (inactive)
CCCCCCCCCCC(O)C1C=CC2C(=O)N(C)C(=O)C2N1N1CCCCC1 (stereo not given)	-1.83 (inactive)	0.532	9.71 (active)	2.41 (inactive)	2.12 (inactive)	2.2 (inactive)	-1.58	1.18 (inactive)	-1.94 (inactive)	2.16	-1.25	-1.6	-1.17	-3.29	-3.54	-0.235	-1 (inactive)	-1	-0.517	-0.041 (inactive)
[N-]=[N+]=NCc1ccccc1C[C@]1(C(=O)N2CCCCC2)N=C(c2ccc(OCCCO)cc2)O[C@H]1c1ccccc1	0.74 (inactive)	0.118	20.4 (active)	5.49 (inactive)	3.48 (inactive)	2.04 (inactive)	1.38	-1.16 (inactive)	-0.0602 (inactive)	-0.924	-0.888	0.252	-0.923	-2.59	-4.27	0.117	0.845 (inactive)	-1.14	-2.38	-0.136 (inactive)
O=C1OCCC=C[C@H]2OC34C=CCN(c5ccc(Cl)cc5)C(=O)[C@H]3N(CCO)C(=O)[C@@H]4C12 (stereo not given in full)	-0.232 (inactive)	-0.0501	0.773 (inactive)	0.183 (inactive)	0.766 (inactive)	0.355 (inactive)	-0.509	1.69 (inactive)	-0.0621 (inactive)	1.48	-0.384	0.0844	0.0509	0.739	-0.165	-0.28	0.296 (inactive)	0.0137	1.29	0.519 (inactive)
CC(C)C[C@H]1NC(=O)[C@@]23C(=O)N[C@@H](Cc4ccccc4)C2[C@H](C)[C@@]2(C)O[C@H]2C3/C=C/C/C=C\CNC(=O)[C@@H]2CCCN2C1=O (stereo not given in full)	-1.09 (inactive)	-0.0544	0.0869 (inactive)	-0.26 (inactive)	-0.875 (inactive)	-0.234 (inactive)	0.0247	0.708 (inactive)	1.29 (inactive)	0.968	0.0246	-0.0768	-0.54	-1.41	-0.531	-0.831	0.244 (inactive)	0.868	-0.391	-0.659 (inactive)
C=CC[C@@]1(C(=O)N(C)C)N=C(c2ccc(OCCCO)cc2)O[C@@H]1c1ccccc1	-0.463 (inactive)	0.123	24 (active)	5.44 (inactive)	0.549 (inactive)	1.13 (inactive)	-0.342	-0.315 (inactive)	0.723 (inactive)	-0.651	-0.511	-0.681	-0.815	-1.01	0.127	-0.644	-0.895 (inactive)	-0.305	-0.491	0.79 (inactive)
O=C1O[C@@H](c2ccccc2)[C@@H](c2ccccc2)N2[C@@H](c3ccc(OCCO)cc3)[C@]3(C(=O)Nc4ccc(C#CCCO)cc43)[C@@H](C(=O)Nc3nc4ccccc4s3)[C@H]12	2.3 (inactive)	0.573	1.01 (inactive)	-0.0042 (inactive)	-1.53 (inactive)	-1.15 (inactive)	0.922	0.762 (inactive)	0.868 (inactive)	1.52	0.0652	0.794	-0.354	-0.267	-0.0767	-3.09	1.57 (inactive)	-1.06	-1.49	1.58 (inactive)
CCc1cccc(NC(=O)O[C@H]2[C@H](OC(=O)Nc3ccc4c(c3)OCO4)[C@H](OC(=O)Nc3ccc4c(c3)OCO4)[C@@H](OC)O[C@@H]2CO)c1	-0.128 (inactive)	0.349	18.2 (active)	2.63 (inactive)	1.73 (inactive)	1.18 (inactive)	0.921	-3.43 (inactive)	-1.11 (inactive)	-1.65	-1.45	1.16	-1.35	-2.42	-2.17	-1.56	0.248 (inactive)	-1.15	-1.18	-2.33 (inactive)
